# Measurements as given in PubChem BioAssay (Tox21).
# A number with no mark means an inactive call. Records with an inconclusive call do not appear. Entries that show only a call come without a potency. Calls of active or inactive are those of the source. Unless noted, calls follow the shape of the dose curve; as a rule, active = well fitted curve in the direction sought with a large enough effect in the repeat runs; inconclusive = weak or mixed curves; inactive = no such curve, though single readings can be large; an effect the other way counts as inactive or inconclusive.
# Columns and labels:
# [1] = qHTS assay to identify small molecule agonists of H2AX (AID 1224845; active = well fitted activation curve with a large enough effect in the signal ratio in the repeat runs, not every such curve was filed as active; the % refers to the signal ratio)
# Outline: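 Wild-type CHO-K1 cells plated overnight, then exposed 3 hr at 37C to compounds at 15 concentrations (0.76% DMSO). Lysed, then HTRF anti-pH2AX(S139)-cryptate/anti-H2AX-d2 detection after 24 hr at room temperature; emissions 665 and 620 nm.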
# [2] = qHTS assay to identify small molecule agonists of the hypoxia (HIF-1) signaling pathway (AID 1224846; active = well fitted activation curve with a large enough effect in the signal ratio in the repeat runs, not every such curve was filed as active; the % refers to the signal ratio)
# Outline: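 Reporter induction in HRE-bla ME-180 cells is taken as agonism: cells sit 5 hrs after plating, receive compounds or DMSO only, incubate 17 hrs at 37C under 5% CO2, and are loaded with CCF4-AM for beta-lactamase FRET measurement.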
# [3] = qHTS assay to identify small molecule agonists of H2AX - cell viability counter screen (AID 1224847; calls by dose curve; also: top concentration of the series differs between compounds; nearly all actives have a fitted effect of over 30% in size)
# Outline: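 Wild-type CHO-K1 cells (10% FBS medium) were plated overnight at 37C, exposed to compounds at 15 concentrations for 3 hr at 37C (0.76% DMSO final), and viability was read as CellTiter-Glo luminescence after 30 min at room temperature.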
# [4] = qHTS assay to identify small molecule antagonists of the estrogen related receptor (ERR) signaling pathway from Tox21 library (AID 1224848); also: nearly all actives have a fitted effect of over 50% in size; also: potency is read from the fitted curve at half-maximal effect
# Outline: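 Tox21 10K compounds in DMSO tested for ERR pathway antagonism in NTP's ERR cell line; 18 h, 37 C exposure; ONE-Glo luminescence.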
# [5] = qHTS assay to identify small molecule agonists of the estrogen related receptor (ERR) signaling pathway from Tox21 library (AID 1224849; calls by dose curve; also: nearly all actives have a fitted effect of over 15% in size); details: ERR reporter cell line, ONE-Glo luciferase, 18 h; at 92.4 µM (top of the series) unless noted
# Outline: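 Tox21 compounds tested for ERR agonism in an NTP reporter cell line: 18 h treatment at 37 C, then ONE-Glo luminescence.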
# [6] = qHTS RealTime-Glo MT Cell Viability Assay in HepG2 cells - 24 hour (AID 1224867); also: nearly all actives have a fitted effect of over 50% in size
# Outline: (§1)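 Luminescence read-out: viable HepG2 cells reduce a prosubstrate to a NanoLuc substrate, giving a signal proportional to live cell number. Reads taken at 0, 8, 16, 24, 32 and 40 h of compound exposure at 37 C.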
# [7] = qHTS RealTime-Glo MT Cell Viability Assay in HEK293 cells - 32 hour (AID 1224868); also: nearly all actives have a fitted effect of over 50% in size; also: potency is read from the fitted curve at half-maximal effect; as to activity change, negative = cytotoxic: top concentration of the series differs between compounds
# Outline: (§2)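 Nonlytic real-time viability readout: viable cells convert prosubstrate to NanoLuc substrate, giving luminescence proportional to live cell number. HEK293, 600 cells/well, compound added after 5 h, continuous culture at 37 C.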
# [8] = A CellTox Green Cytotoxicity Assay to monitor cytotoxicity in HEK293 cells - 0 hour (AID 1224869); also: nearly all actives have a fitted effect of over 50% in size
# Outline: (§3)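 Tox21 screen in HEK293: membrane-impermeant cyanine dye fluoresces on binding dead-cell DNA; compound pinned 5 h post-seeding, plates held at 37 C, signal read repeatedly through 40 h.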
# [9] = qHTS RealTime-Glo MT Cell Viability Assay in HepG2 cells - 40 hour (AID 1224870); also: nearly all actives have a fitted effect of over 50% in size
# Outline: (§4)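 HepG2 cells mixed with RealTime-Glo MT reagents (NanoLuc plus cell-permeant prosubstrate) were seeded at 600 cells/well, incubated 5 h at 37 C/5% CO2, then pinned with compounds in DMSO; nonlytic luminescence tracked viability during 40 h treatment.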
# [10] = A CellTox Green Cytotoxicity Assay to monitor cytotoxicity in HEK293 cells - 40 hour (AID 1224871); also: nearly all actives have a fitted effect of over 45% in size
# Outline: as §3
# [11] = qHTS RealTime-Glo MT Cell Viability Assay in HEK293 cells - 16 hour (AID 1224872); also: nearly all actives have a fitted effect of over 50% in size; also: potency is read from the fitted curve at half-maximal effect; as to activity change, negative = cytotoxicity: top concentration of the series differs between compounds
# Outline: as §2
# [12] = qHTS RealTime-Glo MT Cell Viability Assay in HepG2 cells - 8 hour (AID 1224873); also: nearly all actives have a fitted effect of over 55% in size
# Outline: as §4
# [13] = qHTS RealTime-Glo MT Cell Viability Assay in HEK293 cells - 40 hour (AID 1224874); details: RealTime-Glo luminescence; max response: stronger effect = lower value; also: nearly all actives have a fitted effect of over 50% in size; also: potency is read from the fitted curve at half-maximal effect
# Outline: (§5)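 HEK293 + NanoLuc + prosubstrate, 600 cells/well; 5 h, 37 C/5% CO2; compound 23 nL in DMSO by pintool; 37 C; luminescence read at 0, 8, 16, 24, 32 and 40 h time points.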
# [14] = A CellTox Green Cytotoxicity Assay to monitor cytotoxicity in HepG2 cells - 16 hour (AID 1224876); also: nearly all actives have a fitted effect of over 45% in size
# Outline: (§6)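 Measurements at 0, 8, 16, 24, 32 and 40 h of treatment captured CellTox Green fluorescence in HepG2 cells that had been co-plated with reagent and preincubated 5 h at 37 C/5% CO2.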
# [15] = qHTS RealTime-Glo MT Cell Viability Assay in HepG2 cells - 32 hour (AID 1224877); also: nearly all actives have a fitted effect of over 55% in size
# Outline: as §1
# [16] = A CellTox Green Cytotoxicity Assay to monitor cytotoxicity in HepG2 cells - 24 hour (AID 1224878); also: nearly all actives have a fitted effect of over 45% in size; also: potency is read from the fitted curve at half-maximal effect
# Outline: as §6
# [17] = A CellTox Green Cytotoxicity Assay to monitor cytotoxicity in HepG2 cells - 40 hour (AID 1224879); also: nearly all actives have a fitted effect of over 40% in size; also: potency is read from the fitted curve at half-maximal effect
# Outline: as §6
# [18] = qHTS RealTime-Glo MT Cell Viability Assay in HEK293 cells - 0 hour (AID 1224880); also: top concentration of the series differs between compounds; nearly all actives have a fitted effect of over 45% in size
# Outline: as §5
# [19] = A CellTox Green Cytotoxicity Assay to monitor cytotoxicity in HEK293 cells - 32 hour (AID 1224881); also: nearly all actives have a fitted effect of over 40% in size
# Outline: as §3
# [20] = A CellTox Green Cytotoxicity Assay to monitor cytotoxicity in HEK293 cells - 24 hour (AID 1224875); also: nearly all actives have a fitted effect of over 45% in size
# Outline: as §3
compound,measurement,setting,value
C=C(C)CCCC,Potency,[1],inactive
same,outcome,[2],inactive
same,Potency,[3],inactive
same,Potency,[4],inactive
same,"activity change, positive = activation",[5],6.79%
same,Potency,[6],inactive
same,Potency,[7],inactive
same,Potency,[8],inactive
same,Potency,[9],inactive
same,Potency,[10],inactive
same,Potency,[11],inactive
same,Potency,[12],inactive
same,max response,[13],3.81%
same,Potency,[14],inactive
same,Potency,[15],inactive
same,Potency,[16],inactive
same,Potency,[17],inactive
same,Potency,[18],inactive
same,Potency,[19],inactive
c1cc[nH]c1,Potency,[1],inactive
same,outcome,[2],inactive
same,Potency,[3],inactive
same,Potency,[4],inactive
same,"activity change, positive = activation",[5],-5.69%
same,Potency,[6],inactive
same,Potency,[7],inactive
same,Potency,[8],inactive
same,Potency,[9],inactive
same,Potency,[10],inactive
same,Potency,[11],inactive
same,max response,[13],10.9%
same,Potency,[20],inactive
same,Potency,[14],inactive
same,Potency,[15],inactive
same,Potency,[16],inactive
same,Potency,[18],inactive
same,Potency,[19],inactive
CCCCCCCCCCc1ccccc1,Potency,[1],inactive
same,outcome,[2],inactive
same,Potency,[3],inactive
same,Potency,[4],inactive
same,"activity change, positive = activation",[5],0.758%
same,Potency,[6],inactive
same,Potency,[7],inactive
same,Potency,[8],inactive
same,Potency,[9],inactive
same,Potency,[10],inactive
same,Potency,[11],inactive
same,Potency,[12],inactive
same,Potency,[20],inactive
same,Potency,[14],inactive
same,Potency,[15],inactive
same,Potency,[16],inactive
same,Potency,[17],inactive
same,Potency,[18],inactive
same,Potency,[19],inactive
CC[N+](CC)(CC)Cc1ccccc1,Potency,[1],inactive
same,outcome,[2],inactive
same,Potency,[3],inactive
same,Potency,[4],inactive
same,"activity change, positive = activation",[5],-4.7%
same,Potency,[6],inactive
same,Potency,[7],inactive
same,Potency,[8],inactive
same,Potency,[9],inactive
same,Potency,[10],inactive
same,Potency,[11],inactive
same,Potency,[12],inactive
same,max response,[13],3.38%
same,Potency,[14],inactive
same,Potency,[15],inactive
same,Potency,[16],inactive
same,Potency,[17],inactive
same,Potency,[18],inactive
same,Potency,[19],inactive
CCc1cccc(CC)c1N(COC)C(=O)CS(=O)(=O)O,Potency,[1],inactive
same,outcome,[2],inactive
same,Potency,[3],inactive
same,Potency,[4],inactive
same,"activity change, positive = activation",[5],-4.79%
same,Potency,[6],inactive
same,Potency,[7],inactive
same,Potency,[8],inactive
same,Potency,[10],inactive
same,Potency,[11],inactive
same,Potency,[12],inactive
same,max response,[13],20.8%
same,Potency,[20],inactive
same,Potency,[14],inactive
same,Potency,[15],inactive
same,Potency,[16],inactive
same,Potency,[17],inactive
same,Potency,[18],inactive
same,Potency,[19],inactive
CC1(C)C(=O)N(Br)C(=O)N1Br,Potency,[1],inactive
same,outcome,[2],inactive
same,Potency,[3],inactive
same,Potency,[4],inactive
same,"activity change, positive = activation",[5],3.41%
same,Potency,[6],inactive
same,Potency,[7],inactive
same,Potency,[8],inactive
same,Potency,[9],inactive
same,Potency,[10],inactive
same,Potency,[11],inactive
same,Potency,[12],inactive
same,max response,[13],-1.21%
same,Potency,[20],inactive
same,Potency,[14],inactive
same,Potency,[15],inactive
same,Potency,[16],inactive
same,Potency,[17],inactive
same,Potency,[18],inactive
same,Potency,[19],inactive
O=S(=O)(O)CCCN1CCOCC1,Potency,[1],inactive
same,outcome,[2],inactive
same,Potency,[3],inactive
same,Potency,[4],inactive
same,"activity change, positive = activation",[5],-0.481%
same,Potency,[6],inactive
same,Potency,[7],inactive
same,Potency,[8],inactive
same,Potency,[9],inactive
same,Potency,[10],inactive
same,Potency,[11],inactive
same,Potency,[12],inactive
same,max response,[13],12.7%
same,Potency,[20],inactive
same,Potency,[14],inactive
same,Potency,[15],inactive
same,Potency,[16],inactive
same,Potency,[17],inactive
same,Potency,[19],inactive
CCC1CCCCC1,Potency,[1],inactive
same,outcome,[2],inactive
same,Potency,[3],inactive
same,Potency,[4],inactive
same,"activity change, positive = activation",[5],11.4%
same,Potency,[6],inactive
same,Potency,[7],inactive
same,Potency,[8],inactive
same,Potency,[9],inactive
same,Potency,[10],inactive
same,Potency,[11],inactive
same,Potency,[12],inactive
same,max response,[13],-1.07%
same,Potency,[20],inactive
same,Potency,[14],inactive
same,Potency,[15],inactive
same,Potency,[16],inactive
same,Potency,[17],inactive
same,Potency,[18],inactive
same,Potency,[19],inactive
C=CC(=C)CC/C=C(\C)CCC=C(C)C,activation (H2AX phosphorylation),[1],-0.467% [at 31.6 µM]
same,activation,[2],-0.763% [at 15.8 µM]
same,"activity change, negative = cytotoxicity",[3],2.41% [at 31.6 µM]
same,"activity, negative = inhibition",[4],-7.19% [at 19 µM]
same,"activity change, positive = activation",[5],-3.55% [at 19 µM]
same,"activity change, negative = cytotoxicity",[6],0.599% [at 15.8 µM]
same,"activity change, negative = cytotoxic",[7],-12.8% [at 15.8 µM]
same,cytotoxicity,[8],0.448% [at 15.8 µM]
same,"activity change, negative = cytotoxic",[9],-6.2% [at 15.8 µM]
same,cytotoxicity increase,[10],4.27% [at 15.8 µM]
same,"activity change, negative = cytotoxicity",[11],-2.14% [at 15.8 µM]
same,"viability change, negative = cytotoxic",[12],1.83% [at 15.8 µM]
same,max response,[13],-13.5%
same,activity change,[20],"0.574% [at 15.8 µM, stronger effect = higher value]"
same,cytotoxicity increase,[14],1.01% [at 15.8 µM]
same,"activity change, negative = cytotoxic",[15],-2.56% [at 15.8 µM]
same,cytotoxicity,[16],-0.282% [at 15.8 µM]
same,cytotoxicity increase,[17],-0.316% [at 15.8 µM]
same,"activity change, negative = cytotoxicity",[18],-0.65% [at 15.8 µM]
CC1CCCCN1CCCOC(=O)c1ccc(OC2CCCCC2)cc1 (stereo unspecified),Potency,[1],inactive
same,outcome,[2],inactive
same,Potency,[3],inactive
same,Potency,[4],11.9 µM (active)
same,"activity change, positive = activation",[5],-35.8% [at 42.5 µM]
same,Potency,[7],21.3 µM (active)
same,Potency,[8],inactive
same,Potency,[11],15.1 µM (active)
same,Potency,[12],inactive
same,Potency,[13],21.3 µM (active)
same,Potency,[16],26.8 µM (active)
same,Potency,[17],26.8 µM (active)
same,Potency,[18],inactive
CO[Si](CCCNCCNCCN)(OC)OC,Potency,[1],inactive
same,outcome,[2],inactive
same,Potency,[3],inactive
same,Potency,[4],inactive
same,"activity change, positive = activation",[5],2.38%
same,Potency,[6],inactive
same,Potency,[8],inactive
same,Potency,[9],inactive
same,Potency,[10],inactive
same,Potency,[11],inactive
same,Potency,[12],inactive
same,max response,[13],4.89%
same,Potency,[20],inactive
same,Potency,[14],inactive
same,Potency,[15],inactive
same,Potency,[16],inactive
same,Potency,[19],inactive
CCC(C)C(=O)OC (stereo unspecified),Potency,[1],inactive
same,outcome,[2],inactive
same,Potency,[3],inactive
same,Potency,[4],inactive
same,"activity change, positive = activation",[5],-4.99%
same,Potency,[6],inactive
same,Potency,[8],inactive
same,Potency,[10],inactive
same,Potency,[11],inactive
same,Potency,[12],inactive
same,max response,[13],4.5%
same,Potency,[20],inactive
same,Potency,[14],inactive
same,Potency,[15],inactive
same,Potency,[16],inactive
same,Potency,[17],inactive
same,Potency,[18],inactive
same,Potency,[19],inactive
CCOC(=O)CC(C)O (stereo unspecified),Potency,[1],inactive
same,outcome,[2],inactive
same,Potency,[3],inactive
same,Potency,[4],inactive
same,"activity change, positive = activation",[5],-9.04%
same,Potency,[6],inactive
same,Potency,[7],inactive
same,Potency,[8],inactive
same,Potency,[10],inactive
same,Potency,[11],inactive
same,Potency,[12],inactive
same,max response,[13],5.55%
same,Potency,[20],inactive
same,Potency,[14],inactive
same,Potency,[15],inactive
same,Potency,[16],inactive
same,Potency,[17],inactive
same,Potency,[19],inactive
CCCCCCCOC(=O)c1ccccc1C(=O)OCCCCCCC,Potency,[1],inactive
same,outcome,[2],inactive
same,Potency,[3],inactive
same,Potency,[4],inactive
same,"activity change, positive = activation",[5],1.61%
same,Potency,[6],inactive
same,Potency,[7],inactive
same,Potency,[8],inactive
same,Potency,[10],inactive
same,Potency,[11],inactive
same,Potency,[12],inactive
same,max response,[13],-16.7%
same,Potency,[14],inactive
same,Potency,[15],inactive
same,Potency,[16],inactive
same,Potency,[17],inactive
same,Potency,[18],inactive
same,Potency,[19],inactive
